From PubChem BioAssay
697 NFkB inh: lowers PMA/ionomycin-induced NF-kB signal in 697 B cells | inhibition, % at 4 µM | hit rate 0.33% among 330,000 | 697 B-cell NF-kB luciferase reporter, 16 h; in the data active means inhibition above about 35%
Mdm2-MdmX inh: inhibitors of human Mdm2/MdmX interaction; O15151+Q00987; SaOS-2 split-luciferase Mdm2/MdmX complementation, luminescence; inhibition, % at 8 µM; hit rate 3% among 330,000; AID 485346;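 active means inhibition of at least 50% at 8 µM in the primary screen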
Target sequence (O15151 whole entry, looked up): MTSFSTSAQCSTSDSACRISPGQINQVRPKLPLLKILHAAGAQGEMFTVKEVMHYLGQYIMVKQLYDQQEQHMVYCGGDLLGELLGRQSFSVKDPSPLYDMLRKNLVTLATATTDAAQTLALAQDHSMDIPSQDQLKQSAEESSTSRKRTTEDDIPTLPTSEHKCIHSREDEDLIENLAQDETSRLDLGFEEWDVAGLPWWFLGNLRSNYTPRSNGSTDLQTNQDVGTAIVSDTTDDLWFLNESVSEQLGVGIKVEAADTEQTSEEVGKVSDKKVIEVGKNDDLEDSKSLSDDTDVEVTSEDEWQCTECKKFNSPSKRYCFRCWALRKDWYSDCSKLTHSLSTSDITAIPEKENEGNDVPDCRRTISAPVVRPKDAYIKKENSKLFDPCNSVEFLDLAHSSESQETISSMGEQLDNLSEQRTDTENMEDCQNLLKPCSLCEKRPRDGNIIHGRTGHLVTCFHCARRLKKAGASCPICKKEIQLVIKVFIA
Target sequence (Q00987 whole entry, looked up): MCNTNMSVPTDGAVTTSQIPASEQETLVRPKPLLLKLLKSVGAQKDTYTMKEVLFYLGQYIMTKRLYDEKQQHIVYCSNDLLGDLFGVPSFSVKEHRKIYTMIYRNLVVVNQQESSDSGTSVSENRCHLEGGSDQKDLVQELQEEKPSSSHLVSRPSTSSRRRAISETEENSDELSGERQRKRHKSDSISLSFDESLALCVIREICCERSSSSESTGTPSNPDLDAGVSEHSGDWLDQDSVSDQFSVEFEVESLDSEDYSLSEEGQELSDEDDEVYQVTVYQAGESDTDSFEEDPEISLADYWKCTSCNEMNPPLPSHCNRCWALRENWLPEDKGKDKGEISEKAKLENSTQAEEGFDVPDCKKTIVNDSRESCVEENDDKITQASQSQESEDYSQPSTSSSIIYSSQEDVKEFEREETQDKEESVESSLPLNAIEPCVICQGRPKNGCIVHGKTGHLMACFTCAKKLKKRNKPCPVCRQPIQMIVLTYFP
Gli-Sufu block: Gli-Sufu pathway antagonism | Sufu-KO-LIGHT fibroblasts, Gli luciferase reporter luminescence | inhibition, % at 5 µM | hit rate 0.74% among 340,000 | AID 588413;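 active means inhibition above about 55%, limit read from the data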
CSC inhib: cancer stem cell inhibition; cancer stem cell-like cells viability, luminescence; inhibition, % at 7.5 µM; hit rate 1.1% among 300,000; AID 2717; in the data active means inhibition above about 75%; inconclusive means no clear call, values can overlap the other calls; tested in HMLE shEcad cells
Jurkat NFkB inh: lowers PMA/ionomycin-induced NF-kB signal in Jurkat cells; PMA/ionomycin-induced NF-kB luciferase reporter, luminescence; inhibition, % at 4 µM; hit rate 0.53% among 330,000; in the data active means inhibition above about 50%
aSyn 5UTR inh: MLPCN primary screen, SNCA 5' untranslated region; alpha-synuclein 5'UTR reporter, inhibitor activity; inhibition, % (tested at 7.5 µM); hit rate 0.82% among 300,000; in the data active means inhibition above about 60%; inconclusive means no clear call, values can overlap the other calls;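 further: H4 neuroglioblastoma cells stably carrying SNCA 5'UTR luciferase fusion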
Mdm2 MdmX conf: human Mdm2/MdmX binding inhibition, confirmed; shares compounds with Mdm2-MdmX inh; luminescent assay; inhibition, % at 8 µM; hit rate 55% among 10,000; AID 489028; in the data active means inhibition above about 40%
FLuc counter: full-length luciferase inhibition in Mdm2/MdmX counter-screen. shares compounds with Mdm2-MdmX inh. SaOS-2 full-length luciferase counterscreen, luminescence. inhibition, % at 8 µM. hit rate 77% among 6,200. AID 504607;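 active means mean inhibition at 8 µM reaching about 37%, which flags the compound as non-specific, limit read from the data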;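 further: p53-null SaOS-2 cells with luciferase driven by a doxycycline-inducible promoter; compound on cells about two nights before reading with doxycycline added after day one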
Hits are given with their value; 0 = inactive; ? = inconclusive; - = not tested or not shown. Only some compounds are listed: those with a hit (about 4.5% of all), similar ones and a draw of the others.

SMILES	697 NFkB inh	Mdm2-MdmX inh	Gli-Sufu block	CSC inhib	Jurkat NFkB inh	aSyn 5UTR inh	Mdm2 MdmX conf	others
CCc1ccccc1NC(=O)NNS(=O)(=O)c1cc(C)ccc1C	0	0	0	0	0	0	-
O=C(O)c1cccc(NC(=S)NC(=O)c2ccncc2)c1	0	53	0	0	0	0	0
CCN(CC)S(=O)(=O)c1cc([N+](=O)[O-])ccc1NNC(=O)Nc1ccc(Cl)c(Cl)c1	0	91	0	0	0	?	93	FLuc counter=52
CCn1ncc(CN2CCCC(C(=O)Nc3cccc(-c4cc5ccccc5[nH]4)c3)C2)c1C (stereo not drawn)	0	58.5	0	0	0	0	0
Cc1ccc(NC(=O)Nc2ccc(F)cc2)nc1	0	0	0	0	0	0	-
CCN1CCc2c(sc(NC(=O)c3ccc(S(=O)(=O)N(C)c4ccccc4)cc3)c2C(=O)NC)C1	0	58.6	0	0	0	0	0
COc1cc(OC)cc(C(=O)Nc2ccccc2C(=O)NCc2cccnc2)c1	0	0	0	-	0	0	-
O=C(Nc1ccc(-c2nc3ccccc3o2)cc1)c1cccnc1	0	0	0	0	0	0	-
CNCCCOc1cc(C)cc(C)c1C	0	0	0	0	0	0	-
O=C(Nc1nc2ccc(Cl)cc2s1)C1CC1	0	0	0	-	0	0	-
COc1ccc(-c2nc(CN3CCC(C(=O)NC4CCN(Cc5ccccc5)CC4)CC3)c(C)o2)cc1OC	0	80	0	0	0	0	49	FLuc counter=55
COc1ccc(NC(=O)c2cc([N+](=O)[O-])ccc2O)cc1	0	81	0	82	0	85	76	FLuc counter=53
O=C(COC(=O)CC1SC(N2CCCC2)=NC1=O)Nc1ccc(Br)cc1 (stereo not drawn)	0	0	0	-	0	-	-
COc1ccccc1NS(=O)(=O)c1ccc(O)cc1	0	0	0	0	0	0	-
O=C(OCc1ccccc1)/C(=C/c1ccccc1Cl)NC(=O)c1ccco1	0	0	0	0	0	0	-
CCOc1ccccc1N1CCN(C(=O)c2cc3cc(OC)ccc3[nH]2)CC1	0	0	0	0	0	0	-
CCC(C)Nc1nc(-c2ccccn2)nc2ccccc12 (stereo not drawn)	0	82	0	0	0	69	58	FLuc counter=0
Cc1cc(C)c(S(=O)(=O)NCC(c2ccco2)N2CCc3ccccc3C2)c(C)c1 (stereo not drawn)	0	0	0	0	0	0	-
COc1ccc(-c2csc3nc(-c4ccccc4OC)oc(=O)c23)cc1	0	59	0	0	0	0	0
CCCCOc1ccc(-c2cc(C(=O)NNC(=S)NCC)c3ccccc3n2)cc1	0	80	0	100	0	0	74	FLuc counter=127
O=C(N/N=C/c1cc(Br)cc(Cl)c1O)c1ccc2c(c1)OCO2	0	50.3	0	0	0	?	59.3	FLuc counter=53.4
Cc1cc(Br)ccc1NC(=O)CN1C(=O)C2CC=CCC2C1=O (stereo not drawn)	0	0	0	0	0	-	-
CCOC(=O)CC(=O)Nc1ncnc2c1C(c1ccccc1)c1c(ccc3ccccc13)O2 (stereo not drawn)	0	0	0	-	0	-	-
COc1cc(OC)c2c(-c3ccccc3)cc(=O)oc2c1C(CCN1CCCC(C)C1)c1ccc(N(C)C)cc1 (stereo not drawn)	0	76.8	0	0	0	0	0
CCC1Sc2ccc(S(=O)(=O)CCC(=O)NCc3ccc(C)o3)cc2NC1=O (stereo not drawn)	0	0	0	0	0	0	-
SMILES	697 NFkB inh	Mdm2-MdmX inh	Gli-Sufu block	CSC inhib	Jurkat NFkB inh	aSyn 5UTR inh	Mdm2 MdmX conf	others
CN(C)S(=O)(=O)c1cccc(CSc2cccc[n+]2[O-])c1	0	0	0	-	0	0	-
O=C(Nc1cccc(Cl)c1)c1cc2c(=O)n3ccccc3nc2s1	0	56	0	0	0	0	0
CCc1nnc(NC(=O)c2nc(S(=O)(=O)Cc3ccc(C)cc3)ncc2Cl)s1	0	94.9	0	-	0	0	79.6	FLuc counter=51.8
COc1cc(C(=O)OCc2cc(=O)oc3c(C)c(C)ccc23)ccc1OC(F)F	0	60	0	-	0	0	0
CCOc1ccccc1NC(=O)c1ccccc1-c1nc(-c2ccccc2OC)no1	0	0	0	0	0	-	-
S=C(NNc1ccnc2cc(Cl)ccc12)Nc1ccc(Cl)cc1Cl	0	91.5	0	0	0	0	0	FLuc counter=48.9
CCc1cccc2c1NC(=O)C21N2CCCC2C(C(=O)c2ccc3ccccc3c2)C12C(=O)Nc1ccccc12 (stereo not drawn)	0	0	0	0	0	0	-
CC(NC(=O)c1cccnc1)C(c1cccs1)N1CCN(C)CC1 (stereo not drawn)	0	0	0	0	0	0	-
CN1Cc2cc(C(=O)c3cc(Cl)cc(CSc4ncccn4)c3O)cnc2NC1=O	0	59	-	0	0	79	73	FLuc counter=89
Cc1ccc2nc(N(CCCN(C)C)C(=O)c3ccc4c(c3)CCCC4)sc2c1	0	50.6	0	0	0	0	0
O=C(Nc1cccc([N+](=O)[O-])c1)c1cccc(C(=O)Nc2cccc([N+](=O)[O-])c2)c1	0	76	0	0	0	0	45	FLuc counter=71
c1ccc(CNc2nc(-c3ccccn3)nc3ccccc23)cc1	0	78	0	0	0	0	78	FLuc counter=0
Cn1c(=O)c(C(=O)CCl)c(N)n(Cc2ccccc2)c1=O	0	58	0	0	0	0	46	FLuc counter=86
O=C(COc1ccc2c(c1)OCO2)Nc1ccc2c(c1)oc1ccccc12	0	50	0	0	0	0	0
O=C(Nc1ccc(-n2ccc(C(F)(F)F)n2)cc1)Nc1cccc(Cl)c1	0	80	-	0	0	0	0	FLuc counter=82
C[C@]12c3[nH]c4cc(-c5ccco5)ccc4c3CCN1C(=O)[C@@H](CC(=O)NCC13CC4CC(CC(C4)C1)C3)C[C@@H]2C(=O)N1CCCCC1	0	78	0	-	-	-	0
CCn1c(SCC(=O)Nc2ccc3c(c2)n(C)c(=O)n3C)nnc1-c1ccncc1	0	0	0	0	0	0	-
O=C(Nc1ccccc1)Nc1ccc(C(=O)N2CCOCC2)cc1	0	0	0	0	0	0	-
CC1CC(N(C(=O)c2ccco2)c2ccccc2)c2ccccc2N1C(=O)c1ccco1 (stereo not drawn)	0	0	0	0	0	0	-
Cn1c(N)c(C(=O)COC(=O)c2cc(C(F)(F)F)nc3ccccc23)c(=O)n(Cc2ccccc2)c1=O	0	50	0	0	0	-	0
Cc1nc2ccc(NC(=O)c3cnc(Cl)c(Cl)c3)cc2s1	0	0	0	0	0	0	-
Cc1cc(C)nc(NC(=S)Nc2cccc(Cl)c2Cl)c1	0	0	0	0	0	0	-
